The values below come from ChEMBL document CHEMBL1157539, “Thousands of chemical starting points for antimalarial lead identification” (Nature, 2010).

Common to all, as to assay type: functional
Experiment [1] has as its system Plasmodium falciparum. The experiment can be described thus: GSK_TCMDC: Inhibition of Plasmodium falciparum 3D7 in whole red blood cells, using parasite LDH activity as an index of growth. Test compounds present at 2uM.
In experiment [2] the test system is Plasmodium falciparum. Briefly: GSK_TCMDC: Inhibition of Plasmodium falciparum Dd2 in whole red blood cells, using parasite LDH activity as an index of growth. Test compounds present at 2uM.
A further experiment concerns HepG2. The experiment can be described thus: GSK_TCMDC: Percent inhibition of human HepG2 cell line. Test compounds present at 10uM.

Turning to `Cc1cc(N[C@@H](Cc2ccccc2)C(=O)Nc2ccccc2)nc(NCCc2cccs2)n1.O=C(O)C(F)(F)F`, the Inhibition in the experiment with Plasmodium falciparum [1] was 100%; with Plasmodium falciparum [2] it was 72%; with HepG2, 0%.
In the same order, the values of `Cc1[nH]c(C)c(-c2ccc(-c3ccc(Cl)cc3)cc2)c(=O)c1Cl` are 96%, 96% and 0%.
With `Cc1[nH]c(C)c(-c2ccc(-c3cccc(C(F)(F)F)c3)nc2)c(=O)c1Br`, the Inhibition came to 97% with Plasmodium falciparum [1], 96% with Plasmodium falciparum [2] and 28% in the experiment with HepG2.
Consider `Cc1ccc(CN2CCN(c3cc4c(cc3Cl)CCN4C(=O)Cc3ccc(NC(=O)c4ccc(C(F)(F)F)cc4)cc3)CC2)cc1`, for which the Inhibition in the experiment on Plasmodium falciparum [1] came out at 88%; in the experiment on Plasmodium falciparum [2], 0%; in the experiment on HepG2, 15%.
Take `Cc1cccc2c(C(=O)NC3CCN(Cc4ccccc4)CC3)cc(-c3cccnc3)nc12`: the values for the Inhibition in the experiment with Plasmodium falciparum [1], in the experiment on Plasmodium falciparum [2] and with HepG2 were 81%, 10% and 12%, respectively.
With `O=C(O)C(F)(F)F.c1ccc2c(c1)CN(Cc1cc3ccccc3[nH]1)CC1(CCN(Cc3c[nH]c4cnccc34)CC1)O2`, the figures for the Inhibition in the experiment with Plasmodium falciparum [1], with Plasmodium falciparum [2] and with HepG2 were 100%, 62% and 27%, respectively.
For `O=C(Nc1ccc(Cl)cc1)c1cc(Cl)cc2nc(C(F)(F)F)[nH]c12` the same measures were 100%, 100% and 87%.
With `COc1ccc(-c2nc3c4ccccc4c4ccc(I)cc4c3[nH]2)cc1`, the Inhibition turned out to be 96% in the experiment with Plasmodium falciparum [1], 16% in the experiment on Plasmodium falciparum [2] and 4% in the experiment with HepG2.
For `CC[C@H](N/C(=N\c1cccc(Cl)c1Cl)Nc1ccc(C#N)cc1O)c1ccccc1` the same measures were 91%, 71% and 0%.
Consider `CNc1ccc(CNCc2cccc(-c3ccc(-c4nc5ccccc5[nH]4)cc3)c2)cc1.O=C(O)C(F)(F)F`, for which the Inhibition in the experiment with Plasmodium falciparum [1] was 100%; in the experiment on Plasmodium falciparum [2], 80%; in the experiment on HepG2 it was 18%.
